IMPase cell inh: qHTS Assay for Identifying the Cell-Membrane Permeable IMPase Inhibitors; inhibition (IP1 accumulation), % at 46.1 µM; 120,000 tested, under 10 active; CHO-M1 cells, IP1 accumulation, HTRF TR-FRET ratio; Inositol monophosphatase 1 (Rattus norvegicus), P97697; active means well fitted curve in the direction sought with a large enough effect in the signal ratio, not every such curve was filed as active; inconclusive means small, poorly fitted or top-dose-only effect, or a change in a side signal; inactive means no such curve, though single readings can be large or run the other way; the % refers to the signal ratio;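 further: cells stimulated with carbachol in lithium chloride buffer; higher means more IMPase inhibition seen as more IP1 and lower FRET ratio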
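Elevated IP1 in lysates lowers TR-FRET signal (665/620 ratio and 620 channel reported). Cells were CHO-M1, given carbachol (50 uM as added) plus 50mM LiCl, pH 7.4, 30 min, 37C; compounds titrated up to 46 uM; AC50 by Hill equation.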
ALDH1A1 block: qHTS Assay for Inhibitors of Aldehyde Dehydrogenase 1 (ALDH1A1); 220,000 tested, 7.3% active; AID 1030, 2008; Aldehyde dehydrogenase 1A1 (Homo sapiens), P00352; Potency, µM (series often up to 75.3 µM), usual class: inhibitors; Purified ALDH1A1, NADH fluorescence, propionaldehyde substrate
Target sequence (P00352 whole entry, looked up): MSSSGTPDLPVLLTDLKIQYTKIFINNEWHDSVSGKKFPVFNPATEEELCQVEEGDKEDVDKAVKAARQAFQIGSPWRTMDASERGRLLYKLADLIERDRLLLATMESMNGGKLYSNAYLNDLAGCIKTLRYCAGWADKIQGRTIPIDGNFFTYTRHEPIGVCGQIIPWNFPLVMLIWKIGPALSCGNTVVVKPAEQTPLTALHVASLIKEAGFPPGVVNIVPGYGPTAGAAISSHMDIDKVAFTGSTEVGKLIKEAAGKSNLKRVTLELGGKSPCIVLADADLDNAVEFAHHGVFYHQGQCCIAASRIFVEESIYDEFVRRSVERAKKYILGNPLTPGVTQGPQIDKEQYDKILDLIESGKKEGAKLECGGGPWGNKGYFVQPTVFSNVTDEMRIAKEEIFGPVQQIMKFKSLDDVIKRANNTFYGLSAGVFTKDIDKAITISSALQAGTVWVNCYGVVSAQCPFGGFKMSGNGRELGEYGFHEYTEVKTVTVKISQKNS
HPGD inh: qHTS Assay for Inhibitors of HPGD (15-Hydroxyprostaglandin Dehydrogenase). 15-hydroxyprostaglandin dehydrogenase [NAD(+)] (Homo sapiens), P15428. purified HPGD, NADH fluorescence kinetic, PGE2 substrate. Potency, µM, actives largely listed as inhibitors. 150,000 tested, 4.3% active. AID 894, 2007
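20 nM HPGD preincubated 15 min at room temperature with compound in 50 mM Tris-HCl pH 8, 0.01% Tween 20. Started with 1 mM NAD+ and 30 uM prostaglandin E2; NADH fluorescence (360/450 nm) read 5 times over 30-s intervals, last minus first.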
Numbers stand for hits; i = inactive; ? = inconclusive; nt = no result shown; [ ] = remark or other dose. This is a sample that favours compounds with a hit; in the whole collection about 9% have one here. Unless noted, the call rests on the fitted dose curve; in most records, active means well fitted inhibition curve with a large enough effect (not every such curve was filed as active); inconclusive means small, poorly fitted or top-dose-only effect, or another doubt; inactive means no such curve, though single readings can be large or run the other way.

SMILES	IMPase cell inh	ALDH1A1 block	HPGD inh
O=C(O)CCCN=C1NC2(CCCC2)Cc2ccccc21	i	i	i
NC(=O)COC(=O)c1ccc(-c2ccc(O)cc2)cc1	nt	i	nt
O=C(c1cc(-c2ccco2)on1)N1CCc2ccccc2C1	?	7.9µM	11µM
Cc1ccc(/C=N/N=C/c2ccc(C)cc2)cc1	nt	i	i
CCC1(C)Cc2c(sc(NC(=S)NC(=O)c3ccccc3)c2C#N)CO1 (stereo unspecified)	i	?	7.94µM
Cc1c([N+](=O)[O-])c2ccc(O)cc2n1-c1ccccc1	nt	i	nt
O=C(c1ccccc1C(=O)N1CCN(c2ccccc2)CC1)N1CCN(c2ccccc2)CC1	i	?	i
CN1CCc2c(n(CC(O)CN3C(=O)c4ccccc4S3(=O)=O)c3ccccc23)C1=O (stereo unspecified)	?	10µM	i
Cc1ccc(C(=O)CC(=O)c2cc(Cl)ccc2O)cc1	i	i	28.2µM
Oc1[nH]c(=S)sc1C=C1N=c2ccccc2=N1	nt	i	nt
Cc1cc(NC(=O)CSc2nnnn2Cc2ccccc2)no1	?	32µM	i
CN(Cc1ccco1)c1ncncc1-c1cccc(C#N)c1	nt	i	nt
CC(=O)c1ccc(NS(=O)(=O)c2ccc(C(C)(C)C)cc2)cc1	nt	13µM	nt
Cc1cc2c(ncn2Cc2ccccc2)c([N+](=O)[O-])c1C	i	?	20µM
COc1ccc(Nc2cc(C)nc3nc(C)nn23)c(OC)c1	nt	i	8.91µM
O=C(Nc1ccc2[nH]ccc2c1)c1ccc(F)cc1	nt	i	nt
CC(C)NC(=O)C1(O)c2ccccc2NC(=O)N1c1ccc(Cl)c(Cl)c1 (stereo unspecified)	i	i	i
CCn1c(SCC(=O)N2CCCCC2)nc2c(c1=O)SC(C)C2 (stereo unspecified)	?	22.4µM	i
Cn1ncc(Cl)c1C(=O)Nc1cccnc1	i	i	i
CN(C1CCCCC1)S(=O)(=O)c1ccc2c(c1)c(=O)c(C(=O)NCCN1CCCC1)cn2C	i	7.9µM	i
O=C(NO)c1ccccc1O	nt	i	i
CC(=O)C1=C(C)NC(SCC(=O)c2ccc(Cl)c(Cl)c2)=C(C#N)C1c1ccco1 (stereo unspecified)	i	2.8µM	22µM
O=C(NC(=S)NCc1ccccc1)C1CCCCC1	i	?	i
O=C(c1ccc(O)cc1)c1ccc(C(=O)c2ccc(O)cc2)cc1	i	i	22µM
CN(C)CC(C(=O)c1ccccc1)c1ccccc1 (stereo unspecified)	i	i	i
SMILES	IMPase cell inh	ALDH1A1 block	HPGD inh
O=S(=O)(c1cc(Cl)ccc1Cl)n1cccn1	nt	i	nt
CC1CCN(C(=O)C(C)c2ccc([N+](=O)[O-])cc2)CC1 (stereo unspecified)	nt	i	nt
Cc1cccc(Oc2ccc(NC(=O)CCC(=O)OCC(=O)c3ccc(Br)cc3)cc2)c1C	i	nt	nt
O=C(CNS(=O)(=O)c1ccccc1)Nc1cccc([N+](=O)[O-])c1	nt	i	nt
O=C(NC(=S)NNC(=O)c1ccccc1F)c1cccnc1	nt	7.1µM	nt
O=C(COc1ccccc1)Nc1nnc(-c2ccccc2)o1	i	i	i
CC(=O)C1CCC2C3CC=C4CC(O)CC[C@@]4(C)C3CC[C@]12C (stereo partly specified)	nt	i	i
COc1cccc2cc(C(=O)N3CCN(C/C=C/c4ccccc4)CC3)c(=O)oc12	i	?	?
CC1(C)[C@@H]2CC[C@]1(C)[C@@H](OC(=O)CSC#N)C2	nt	1.8µM	i
NC(=O)c1ccc[n+](CC(=O)c2ccc(Br)cc2)c1	nt	i	nt
COc1ccc(C(=O)OCC(=O)c2cc(OC)ccc2OC)c(OC)c1	i	i	i
COc1ccc(N2CCCn3c2nc2c3c(=O)n(CCCc3ccccc3)c(=O)n2C)cc1	i	i	i
CCCCN(CCCC)C(=S)NC(=O)c1ccccc1Cl	nt	i	i
Cc1ccc(S(=O)(=O)CCSc2nc(C)cc(C(F)(F)F)c2C#N)cc1	i	0.35µM	i
COc1ccc(S(=O)(=O)N(CC(=O)Nc2cccnc2)c2ccc(Cl)cc2)cc1	i	nt	nt
COc1ccc(/C(C)=C2\SC(=S)N(CCC(=O)O)C2=O)cc1	i	i	i
CC1CCN(C(=O)CCc2ccc(S(=O)(=O)NC(C)(C)C)cc2)CC1	i	i	i
COc1ccc(-c2nc3ccccc3n3c(-c4ccccc4)c4c(=O)n(C)c(=O)n(C)c4c23)cc1OC	i	nt	nt
COc1ccc(C(=O)N(c2ccc(OC)cc2)S(=O)(=O)c2ccc3c(c2)n(C)c(=O)n3C)cc1	i	nt	nt
COc1ccc(OC)c(Nc2cc(C)nc3nc(C)nn23)c1	i	i	2µM
CCOC(=O)COc1ccc(S(=O)(=O)c2ccc(OCC(=O)OCC)cc2)cc1	i	i	i
COCC(C)NS(=O)(=O)c1ccc(OC)cc1 (stereo unspecified)	i	i	nt
COc1ccc(-c2cc(C(F)(F)F)n3nc(C(=O)N4CCCCC4)cc3n2)cc1	i	?	?
O=C(CC(=O)c1ccccc1O)c1cccc(F)c1	i	i	20µM
CCOC(=O)c1c(-c2ccc(OC)cc2)csc1NC(=O)CCN1C(=O)c2ccccc2C1=O	i	35µM	28µM
SMILES	IMPase cell inh	ALDH1A1 block	HPGD inh
C[C@H](NC(=O)c1nc[nH]c1C(=O)N[C@@H](Cc1ccccc1)C(=O)OCc1ccccc1)c1ccccc1	nt	5µM	nt
COc1ccc(C(=O)NCC(=O)OCC(=O)c2ccc(Cl)cc2)cc1OC	nt	i	nt
CCOC(=O)C1=C(c2cccc(Oc3ccccc3)c2)NC(=S)NC1C (stereo unspecified)	i	0.32µM	i
O=C(c1cc(Br)ccc1Cl)N1CCCC1	nt	i	nt
CC(C)CC1CCCCC1OC(=O)C[N+]1(C)CCCCC1 (stereo unspecified)	nt	i	nt
CCOC(=O)C1=C(C)c2ccccc2OC1(CC)C(=O)OCC (stereo unspecified)	nt	i	i
COc1cccc(-c2csc(N3CCN(C(=O)C4CCCCC4)CC3)n2)c1	i	13µM	i
O=C(O)C1CSC(c2coc3ccccc3c2=O)N1 (stereo unspecified)	nt	?	i
CCN(CC)c1ccc(C=Nc2ccc(C#N)cc2)c(O)c1	i	35µM	28µM
N#Cc1cc2c(OCC(O)CN3CCN(C(c4ccccc4)c4ccccc4)CC3)cccc2[nH]1 (stereo unspecified)	nt	i	nt
O=C(c1cc(-c2cccs2)on1)N1CCc2ccccc2C1	i	i	13µM
N#Cc1cnc(NOCc2ccc(Cl)cc2)nc1	nt	i	nt
COC(=O)CSc1nnc(-c2ccc(S(=O)(=O)NCc3ccccc3Cl)cc2)o1	i	i	i
CCC(C(=O)NC(C)(C)C)N(Cc1ccco1)C(=O)Cn1nnc(-c2ccc(F)cc2)n1 (stereo unspecified)	nt	i	nt
Cc1c(NC(=O)C(C)Sc2nc3ccccc3c(=O)n2CCO)c(=O)n(-c2ccccc2)n1C (stereo unspecified)	?	i	i
Cc1cc(C)c2c(N)c(-c3nc4ccccc4[nH]3)sc2n1	i	i	i

Compound activity: PubChem, National Center for Advancing Translational Sciences (NCATS)
